Source: PubChem BioAssay
U2OS ROS induce: ROS inducers in U2OS cancer cells, primary screen, cell-based, H2DCF-DA fluorescence; U2OS ROS induction; AID 624156, 2012; ROS induction (% of piperlongumine), % at 10 µM; 46,000 tested, 2% active; in the data active means ROS induction above about 79%, passing the limit was not always enough; inconclusive means no clear call, values can overlap the other calls
BJeLR viab HTS: BJeLR cell viability loss, primary screen, luminescence, CellTiterGlo ATP; BJeLR fibroblasts viability, 48 h; HRASV12, hTERT and SV40 LT/ST transformed; viability loss activity score, % (test concentration not listed); 30,000 tested, 0.64% active; AID 2275, 2010; in the data active means viability loss activity score above about 50%; inconclusive means no clear call, values can overlap the other calls; inactive means below about 35%;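 further: higher score means fewer live cells and less ATP luminescence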
MITF inh: inhibitors of MITF, primary screen, MITF inhibitor project, cell-based, luminescence; TRPM1 promoter luciferase, 24 h; inhibition, % (concentration not given with the values); 37,000 tested, 0.28% active; AID 2240, 2010; in the data active means inhibition above about 85%; inconclusive means no clear call, values can overlap the other calls; inactive means below about 68%;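 further: human melanocyte line stably carrying TRPM1 promoter luciferase reporter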
YB-1 expr inh: inhibitors of YB-1 gene expression, primary screen, cell-based, fluorescence. U2OS, qRT-PCR YB-1 vs CDIP delta delta Cp, 16 h; stronger effect = higher value; zero = DMSO, each unit about twofold. delta delta Cp (YB-1 minus CDIP) (test concentration not listed). 30,000 tested, 0.37% active;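 active means delta delta Cp rounded down to an integer at or above 3, about 3 SD of DMSO wells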;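 further: higher means less YB-1 transcript or more CDIP transcript relative to DMSO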
A number is an active result. In the library only some 2.5% were active in any assay of this set; here they are far more common.

Screening CCSC1=N/C(=C\c2ccccc2)C(=O)N1c1ccc(C)c(Cl)c1 returned BJeLR viab HTS inactive.
COc1ccc([Si](C)(C)[C@@H]2[C@@H](CCO)O[C@]3(C(=O)N(Cc4ccc(NC(=O)[C@H](C)O)cc4)c4ccccc43)[C@H]2C)cc1 was read as U2OS ROS induce 91 and YB-1 expr inh inactive.
`N#Cc1ccc(NC(=O)Nc2ccccc2)cc1` gave BJeLR viab HTS inactive.
`CS(=O)c1nc(-c2ccccc2)cc(C(F)(F)F)n1` (stereo not drawn) gave BJeLR viab HTS inactive.
`CC1CCCC[C@H]2C(=O)C=C[C@H](O)[C@@H]2CC(=O)O1` (stereo partly drawn) gave U2OS ROS induce inactive, BJeLR viab HTS 62, MITF inh inactive and YB-1 expr inh inactive.
`CCc1ccc(NC(=O)c2nn(-c3ccc(C)cc3)c(=O)c3c2c2ccccc2n3C)cc1` gave BJeLR viab HTS inactive.
Screening CCOC(=O)c1sc2sc(C(=O)OCC)c(-c3ccc(Cl)cc3)c2c1N returned U2OS ROS induce 93, BJeLR viab HTS inactive, MITF inh inactive and YB-1 expr inh inactive.
For C=CCN(CC=C)c1nc(-c2ccccc2)nc2ccccc12 the results were U2OS ROS induce inactive and BJeLR viab HTS inactive.
Screening COc1ccc2cc3cc(C(=O)NCC4COc5ccccc5O4)sc3nc2c1 (stereo not drawn) returned BJeLR viab HTS inactive.
For CO[C@@H]1CC(OC2CCC3(C)C(CCC45CCC(C6=CC(=O)OC6)C(C)(CCC43)C5=O)C2)O[C@H](C)[C@@H]1O[C@@H]1O[C@H](CO[C@@H]2O[C@H](CO)[C@@H](O)[C@H](O)[C@H]2O)[C@@H](O)[C@H](O)[C@H]1O (stereo partly drawn) the results were U2OS ROS induce inactive, BJeLR viab HTS 92, MITF inh inactive and YB-1 expr inh inactive.
Screening O=C(/C=C/c1ccccc1Cl)N1CCCCC1 returned U2OS ROS induce inactive and BJeLR viab HTS inactive.
Screening CCCN(CCC)C(=O)c1cc(S(=O)(=O)N2CCc3ccccc32)cn1C returned U2OS ROS induce inactive and BJeLR viab HTS inactive.
COc1ccc(OCc2nnc3n2N=C(c2ccc(OC)c(OC)c2)C(c2ccccc2)S3)cc1 (stereo not drawn) was read as U2OS ROS induce 99 and MITF inh inactive.
For COc1ccc(-c2cc(-c3ccccc3)c(C#N)c(SCCS(=O)Cc3ccccc3)n2)cc1 (stereo not drawn) the results were BJeLR viab HTS inactive.
For CN(C)c1c2c(c(C#N)c3nc4ccccc4n13)CCC2 the results were BJeLR viab HTS inactive.
`C[N+]1(C)CCCC(OC(=O)C(O)(c2ccccc2)c2ccccc2)C1` (stereo not drawn) gave U2OS ROS induce inactive, BJeLR viab HTS inactive, MITF inh inactive and YB-1 expr inh 8.9.
For Cc1ccc(C2C(C(=O)c3ccc(Br)cc3)C(=O)C(=O)N2CCCN(C)C)cc1 (stereo not drawn) the results were U2OS ROS induce inactive and BJeLR viab HTS inactive.
For COc1ccc([Si](C)(C)[C@H]2[C@H](CCO)O[C@@]3(C(=O)N(Cc4cccc(N5CCC5=O)c4)c4ccccc43)[C@@H]2C)cc1 the results were U2OS ROS induce 107 and YB-1 expr inh inactive.
For CNS(=O)(=O)c1ccc2c(c1)C(=NO)c1cc(S(=O)(=O)NC)ccc1-2 the results were U2OS ROS induce inactive and BJeLR viab HTS inactive.
CCCn1c(-c2ccc(S(=O)(=O)N3CCOCC3)cc2)csc1=Nc1ccccc1 was read as U2OS ROS induce 83 and BJeLR viab HTS inactive.
CC(C)=CCOc1c2ccoc2cc2oc(=O)ccc12 was read as U2OS ROS induce inactive, BJeLR viab HTS inactive, MITF inh inactive and YB-1 expr inh inactive.
`C=CCn1c(=O)c2c(C)c(C)sc2n2c(Nc3ccc(C(=O)OCC)cc3)nnc12` gave U2OS ROS induce 194, BJeLR viab HTS inactive, MITF inh inactive and YB-1 expr inh inactive.
For CC1(C)CCc2cc(-c3ccn(S(=O)(=O)c4ccc(Cl)cc4)n3)ccc2O1 the results were U2OS ROS induce 96, BJeLR viab HTS inactive, MITF inh inactive and YB-1 expr inh inactive.
Screening COc1ccc(C#Cc2cnc3c(c2)C(=O)N([C@H](C)CO)C[C@H](C)[C@H](CN(C)S(=O)(=O)c2ccc(C)cc2)O3)cc1OC returned U2OS ROS induce 140 and YB-1 expr inh inactive.
